From the supplement of paper PMC11482750
± gives the standard deviation of the averaged measurements.

Compound: CCCCN=C=S [butyl isothiocyanate]
Experiment: control-subtracted net OSN firing rate; higher = stronger neuronal activation
Conditions: odorant dilution (vol/vol): 1/100
Protocol: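 Single sensillum recordings from olfactory sensory neurons. The neurons sit in the maxillary palp or antennal sensilla of D. melanogaster (wild type, mutants, or at1 empty-neuron lines expressing Or42a homologs or the A181D S307P mutant) and of four Scaptomyza species. Each odorant was given as a 1 s pulse from 20 µl loaded on filter paper at 1:100 vol/vol, diluted in mineral oil (γ-hexalactone in DMSO). Spikes were counted in a 0.5 s window starting 0.2 s after onset, background was subtracted, the count was doubled, and the mean solvent-control response was subtracted.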

Target	control-subtracted net OSN firing rate [spikes/s]
S. montana pb1a-like	92.3 ± 11
S. flava pb3a-like	5.67 ± 8.2
Or67dGal4, UAS-Sfla A181D S307P/+ at1	29 ± 10
S. flava pb1a-like	90.7 ± 22
Or67dGal4, UAS-Sfla Or42a4 at1	96.7 ± 25
S. hsui pb1b-like	-1 ± 5.2
Or67dGal4; UAS-SflaOr42a3 at1	74.8 ± 23
Canton-S (D. melanogaster) pb1b	-2.22 ± 8
S. montana pb3b-like	0.333 ± 6.1
Canton-S (D. melanogaster) pb3b	2 ± 11
S. pallida pb1a-like	11.7 ± 10
S. pallida pb3a-like	-3 ± 7.5
S. montana pb1b-like	-15 ± 6.8
Or67dGal4, UAS-Sfla Or42a3 at1	46 ± 28
S. hsui pb3b-like	1 ± 2.8
S. montana pb2a-like	2 ± 4.6
Or67dGal4; UAS-SflaOr42a4 at1	120 ± 36
S. montana pb2b-like	-0.333 ± 6
S. hsui pb2b-like	3.67 ± 6.9
S. flava pb1b-like	-17.7 ± 20

Target	control-subtracted net OSN firing rate [spikes/s]
S. flava pb2b-like	-1.33 ± 10
S. pallida pb2b-like	2.67 ± 9.3
S. hsui pb3a-like	0 ± 6.8
Or67dGal4, UAS-Sfla Or42a4/+ at1	22.6 ± 4.1
S. hsui pb2a-like	-1 ± 6
S. pallida pb3b-like	-1.67 ± 20
Canton-S (D. melanogaster) pb1a	8 ± 8.9
S. pallida pb1b-like	-4.33 ± 11
Or67dGal4; UAS-A181D S301P at1	68.6 ± 33
S. flava pb3b-like	1.67 ± 15
Or67dGal4, UAS-Spal Or42a at1	18.2 ± 16
S. hsui pb1a-like	7.67 ± 5.8
Or67dGal4, UAS-Sfla Or42a2 at1	2.86 ± 5
Or67dGal4, UAS-Sfla Or42a3/+ at1	27.7 ± 5
Canton-S (D. melanogaster) pb3a	2.5 ± 6.6
S. pallida pb2a-like	5 ± 7.6
Canton-S (D. melanogaster) pb2b	-1.71 ± 8.6
S. montana pb3a-like	0.667 ± 10
Canton-S (D. melanogaster) pb2a	3.43 ± 2.8
Or67dGal4, UAS-Dmel Or42a at1	10.3 ± 7.7
